Assay results reported in PubChem BioAssay AID2061317 (National Center for Advancing Translational Sciences (NCATS), 2025).
Records with an inconclusive call do not appear. Calls of active or inactive are those of the source. Calls come from the whole dose curve; as a rule, active = well fitted inhibition curve with a large enough effect; inconclusive = small, poorly fitted or top-dose-only effect; inactive = flat fitted curve, though single readings scatter. Non-standard residues stand in square brackets, D forms with d. Residues, ends and D or L forms follow the SMILES beside them. Dolaproine = CO[C@@H]([C@@H]1CCCN1)[C@@H](C)C(=O)O; Dil = CC[C@H](C)[C@H](NC)[C@@H](CC(=O)O)OC; NMeV = CN[C@H](C(=O)O)C(C)C

Test: Identification of antibody-drug conjugate (ADC) payloads which are substrates of ATP-binding cassette drug efflux transporters: ABCB1-HEK293-MDR-19 cell line with tariquidar
Details: HEK293 ABCB1 (MDR-19) + tariquidar, CellTiter-Glo viability, 48 h
Text: Antibody-drug conjugates (ADCs) feature an antibody recognizing a specific protein joined to a potent toxic payload. Numerous antibody-drug conjugates have received FDA approval; however, clinical resistance arises. Resistance mechanisms include decreased expression or mutation of the antibody target, impaired payload release, or increased expression of ATP-binding cassette (ABC) efflux transporters associated with multidrug resistance. We therefore sought to characterize the interaction of ABC multidrug transporters with ADC payloads. We performed a high-throughput screen with 27 common ADC payloads using cells lines expressing ABC transporters P-glycoprotein (P-gp, encoded by ABCB1) or ABCG2 (encoded by ABCG2). Confirmatory assays were also performed using cells transfected to express P-gp, ABCG2, or MRP1 (encoded by ABCC1). Several commonly used ADC payloads were substrates of P-gp, including calicheamicin gamma1, monomethyl auristatin E, DM1, and DM4. All the pyrrolobenzodiazepines tested - SJG136, SGD-1882, SG2057, and SG3199 - were substrates of P-gp, ABCG2, and MRP1. […] These findings highlight the risk of transporter-mediated resistance with certain ADC payloads and underscore the importance of selecting payloads that evade ABC transporter recognition in future ADC development.
HEK-293 cells were transfected with empty vector (pcDNA) or vector containing the human ABCB1 (MDR-19), ABCG2 (R-5), or ABCC1 gene (MRP1) and were maintained in EMEM with 2 mg/mL G418 added to maintain transporter expression. The HeLa derivative KB-3-1 and the P-gp overexpressing KB-8-5-11 subline were maintained in DMEM; KB-8-5-11 additionally received 100 ng/mL colchicine. H460 parental cells were obtained from the Division of Cancer Treatment and Diagnosis Tumor Repository, National Cancer Institute at Frederick, MD and were cultured in RPMI. The ABCG2 expressing subline H460 MX20 was generated by selecting H460 cells in 20 nM mitoxantrone. Media in all cases was supplemented with 10% FBS and 1% penicillin-streptomycin. We explored 27 common ADC payloads, in two orthogonal, paired cell line sets-a drug selected and transfected set for each transporter--to identify substrates of the ABC transporters P-gp and ABCG2. Compounds were sourced from Levena Biopharma (San Diego, CA), Selleck Chem (Houston, TX), ChemieTek (Indianapolis, IN), or Microsource Discovery Systems (Gaylordsville, CT). Screening was performed as previously described. Briefly, cells were plated at a density of 500 cells/well in 1536 well plates with compounds added using a 1536-head pin tool (Kalypsys, San Diego CA). Cells were incubated with cytotoxic drugs and processed with CellTiter Glo reagent (Promega, Madison, WI) to determine viability after 48 hours. P-gp substrates were identified by comparing compound activity between paired sets of low-expressing (sensitive) and over-expressing (resistant) cell lines.

| SMILES | Potency |
| --- | --- |
| COc1cccc2c1C(=O)c1c(O)c3c(c(O)c1C2=O)C[C@@](O)(C(=O)CO)C[C@@H]3O[C@H]1C[C@H]2[C@H](O[C@@H]3[C@@H](OC)OCCN32)[C@H](C)O1 | 0.0265 nM (active) |
| CCN[C@H]1CO[C@@H](O[C@H]2[C@H](O[C@H]3C#C/C=C\C#C[C@]4(O)CC(=O)C(NC(=O)OC)=C3/C4=C\CSSSC)O[C@H](C)[C@@H](NO[C@H]3C[C@H](O)[C@H](SC(=O)c4c(C)c(I)c(O[C@@H]5O[C@@H](C)[C@H](O)[C@@H](OC)[C@H]5O)c(OC)c4OC)[C@@H](C)O3)[C@@H]2O)C[C@@H]1OC | 0.1 nM (active) |
| CN(C)CCOc1ccc2[nH]c(C(=O)N3C[C@@H](CCl)c4c3cc(O)c3ccccc43)cc2c1 | 0.5 nM (active) |
| Cc1nc(Nc2ncc(C(=O)Nc3c(C)cccc3Cl)s2)cc(N2CCN(CCO)CC2)n1 | 13300 nM (active) |
| COc1cccc2c1C(=O)c1c(O)c3c(c(O)c1C2=O)C[C@@](O)(C(=O)CO)C[C@@H]3O[C@H]1C[C@H](N)[C@H](O)[C@H](C)O1 | 33.4 nM (active) |
| CC[C@H](C)[C@@H]([C@@H](CC(=O)N1CCC[C@H]1[C@H](OC)[C@@H](C)C(=O)N[C@@H](Cc1ccccc1)C(=O)O)OC)N(C)C(=O)[C@@H](NC(=O)[C@@H](NC)C(C)C)C(C)C (H-[NMeV]V[Dil][Dolaproine]F-OH) | 529 nM (active) |
| CCc1c2c(nc3ccc(O)cc13)-c1cc3c(c(=O)n1C2)COC(=O)[C@]3(O)CC | 4.2 nM (active) |
| COC(=O)c1cc2c3c(cc(O)c2[nH]1)N(C(=O)c1cc2cc(OC)c(OC)c(OC)c2[nH]1)CC3CCl (stereo unspecified) | 0.7 nM (active) |
| CC(C)(C)OC(=O)Nc1ccc2[nH]c(C(=O)N3C[C@@H](CCl)c4c3cc(O)c3ccccc43)cc2c1 | 11.8 nM (active) |
| COc1cc2cc(c1Cl)N(C)C(=O)C[C@H](O)[C@]1(C)O[C@H]1[C@H](C)C1C[C@@](O)(NC(=O)O1)[C@H](OC)/C=C/C=C(\C)C2 | 2650 nM (active) |
| CCN(C(C)=O)[C@H]1CO[C@@H](O[C@H]2[C@H](O[C@H]3C#C/C=C\C#C[C@]4(O)CC(=O)C(NC(=O)OC)=C3/C4=C\CSSSC)O[C@H](C)[C@@H](NO[C@H]3C[C@H](O)[C@H](SC(=O)c4c(C)c(I)c(O[C@@H]5O[C@@H](C)[C@H](O)[C@@H](OC)[C@H]5O)c(OC)c4OC)[C@@H](C)O3)[C@@H]2O)C[C@@H]1OC | 1.2 nM (active) |
